Experimental data reported in PubChem BioAssay (NCI).
The panel holds about 83,000 compounds, 20% with a hit somewhere; the sample as a whole holds those more often.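 Growth was measured after 48 h exposure to one concentration of compound in 96-well plates. Values under 10 count as active.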 The source made the active and inactive calls.

Key:
Test in all cases: NCI-60 one-dose screen, 48 h (100 = growth as untreated, 0 = no growth, -100 = all killed)
NCI-H23 lung = details: 10 µM
NCI-H460 lung = details: 10 µM
HOP-92 NSCLC = details: 10 µM
A549/ATCC NSCLC = details: 10 µM
K-562 leukemia = details: 10 µM
MDA-MB-231 breast = details: 10 µM
RXF 393 renal = details: 10 µM
HT29 colon = details: 10 µM
LOX IMVI melanoma = details: 10 µM
UO-31 renal = details: 10 µM
CCRF-CEM leukemia = details: 10 µM
MOLT-4 leukemia = details: 10 µM
SR leukemia = details: 10 µM
OVCAR-5 ovarian = details: 10 µM
HS 578T breast = details: 10 µM
MDA-MB-468 breast = details: 10 µM unless noted
EKVX NSCLC = details: 10 µM
NCI/ADR-RES ovarian = details: 10 µM
T-47D breast = details: 10 µM
SW-620 colon = details: 10 µM

Measured: growth

CC(C)C[C@H](NC(=O)CNC(=O)C[C@H]1O[C@@H]2OC3(C)CC[C@H]4[C@H](C)CC[C@@H]([C@H]1C)[C@@]24OO3)B(O)O
inactive: NCI-H460 lung 13.6% | A549/ATCC NSCLC 32.7% | UO-31 renal 15.5% | SR leukemia 28.7%
active: NCI-H23 lung -2.35% | HOP-92 NSCLC -20.1% | K-562 leukemia 4% | MDA-MB-231 breast -68% | RXF 393 renal -81.6% | HT29 colon -56% | LOX IMVI melanoma -86.4% | CCRF-CEM leukemia -9.96% | MOLT-4 leukemia 1.81% | OVCAR-5 ovarian -28.3% | HS 578T breast 7.9% | MDA-MB-468 breast -60.8%

CC[C@]12C=CCN3CC[C@@]4(c5ccc(OC)cc5N(C)[C@H]4[C@@](O)(C(=O)OC)[C@@H]1OC(=O)CCC[P+](c1ccc(F)cc1)(c1ccc(F)cc1)c1ccc(F)cc1)[C@@H]32
active: HOP-92 NSCLC -6.2% | RXF 393 renal -10.4% | MDA-MB-468 breast -74.6%
inactive: NCI-H23 lung 35.5% | NCI-H460 lung 30.9% | A549/ATCC NSCLC 54.5% | K-562 leukemia 21.6% | MDA-MB-231 breast 22% | HT29 colon 15.7% | LOX IMVI melanoma 31% | EKVX NSCLC 58.1% | UO-31 renal 81.5% | CCRF-CEM leukemia 20% | MOLT-4 leukemia 37.1% | SR leukemia 42.6% | OVCAR-5 ovarian 67% | HS 578T breast 19.1%

COc1ccc(/C=C/C(=O)c2nc3ccccc3n2Cc2ccc(Br)cc2)cc1
inactive: NCI-H23 lung 61.9% | NCI-H460 lung 57.8% | HOP-92 NSCLC 64.2% | A549/ATCC NSCLC 74.6% | K-562 leukemia 21.1% | RXF 393 renal 83.6% | UO-31 renal 52.4% | CCRF-CEM leukemia 18.7% | MOLT-4 leukemia 20.7% | SR leukemia 25.6% | NCI/ADR-RES ovarian 61.5% | T-47D breast 31.1% | MDA-MB-468 breast 16.9%

CC1=C(COCCOC(=O)c2ccc(S(=O)(=O)F)cc2)C2=C(C)C3(CC3)[C@@](C)(O)C(=O)C2=C1
inactive: K-562 leukemia 32.6% | CCRF-CEM leukemia 15.8% | MOLT-4 leukemia 36%
active: NCI-H460 lung 2.07% | HOP-92 NSCLC -29.7% | A549/ATCC NSCLC 4.56% | MDA-MB-231 breast -27.2% | RXF 393 renal -81.4% | HT29 colon -28.5% | LOX IMVI melanoma -62.7% | EKVX NSCLC -32.7% | UO-31 renal -33.3% | HS 578T breast -12.9% | T-47D breast -13.2% | MDA-MB-468 breast -87.5%

CC12OOC(C)(OO1)C2CCC(=O)NCCCNc1ccnc2cc(Cl)ccc12 (stereo not drawn)
inactive: NCI-H460 lung 88.6% | MDA-MB-231 breast 82.7% | HT29 colon 35% | EKVX NSCLC 85.6% | MOLT-4 leukemia 34.6% | OVCAR-5 ovarian 84.4% | HS 578T breast 103%
active: HOP-92 NSCLC 4.9% | K-562 leukemia 4.06% | RXF 393 renal 4.73% | LOX IMVI melanoma -92.8% | UO-31 renal -99.4% | CCRF-CEM leukemia 3.13% | SR leukemia -36.1%

O=C(/C=C/c1ccc(Br)cc1)c1nc2ccccc2n1Cc1ccc(Br)cc1
inactive: A549/ATCC NSCLC 30% | CCRF-CEM leukemia 10.3%
active: NCI-H460 lung -14.4% | HOP-92 NSCLC -11.1% | K-562 leukemia 0.898% | RXF 393 renal -82% | UO-31 renal -66.4% | MOLT-4 leukemia -4.04% | SR leukemia -13.9% | NCI/ADR-RES ovarian -38.2% | T-47D breast 1.99% | MDA-MB-468 breast -74.3%

C[C@H]1[C@@H](CC(=O)N[C@@H](Cc2coc3ccccc23)B(O)O)O[C@@H]2OC3(C)CC[C@H]4[C@H](C)CC[C@@H]1[C@@]24OO3
inactive: UO-31 renal 18.3% | SR leukemia 17.4%
active: NCI-H23 lung -65.9% | HOP-92 NSCLC -68.6% | K-562 leukemia 4.86% | MDA-MB-231 breast -92% | RXF 393 renal -88.4% | HT29 colon -57.6% | LOX IMVI melanoma -92.3% | CCRF-CEM leukemia -10.3% | MOLT-4 leukemia 8.41% | HS 578T breast -4.2% | T-47D breast -27.7% | MDA-MB-468 breast -60.6%

C=CCN=C([Se])NC(=O)c1ccc2c(c1)OCO2
inactive: NCI-H460 lung 18.3% | HOP-92 NSCLC 151% | A549/ATCC NSCLC 40.4% | K-562 leukemia 107% | MDA-MB-231 breast 103% | RXF 393 renal 128% | LOX IMVI melanoma 104% | EKVX NSCLC 73.5% | UO-31 renal 115% | CCRF-CEM leukemia 87.1% | MOLT-4 leukemia 107% | SR leukemia 93.1% | HS 578T breast 99.3% | NCI/ADR-RES ovarian 60.3%

CC1=C(C=O)C2=C(C)C3(CC3)[C@@](C)(O)C(=O)C2=C1
inactive: NCI-H23 lung 10.3% | HOP-92 NSCLC 18.5% | EKVX NSCLC 68% | UO-31 renal 11.2% | CCRF-CEM leukemia 18% | HS 578T breast 36.3% | T-47D breast 13.5%
active: MDA-MB-231 breast -43.4% | RXF 393 renal -68.8% | LOX IMVI melanoma -76.1% | SW-620 colon -15.8% | MDA-MB-468 breast -33.8%

O=C(/C=C/c1ccc(Cl)cc1Cl)c1nc2ccccc2n1Cc1ccc(Br)cc1
active: CCRF-CEM leukemia 5.89%
inactive: NCI-H23 lung 72.3% | HOP-92 NSCLC 65.8% | K-562 leukemia 53.5% | RXF 393 renal 58.2% | EKVX NSCLC 61.6% | UO-31 renal 50.9% | MOLT-4 leukemia 15.4% | SR leukemia 14.4% | OVCAR-5 ovarian 98% | MDA-MB-468 breast 48.9%
